Experimental data: PubChem BioAssay
Active and inactive are the calls of the source.

Tests used:
[1] = test system: Human papillomavirus type 1a protein E7 (residues 44-93); assay: HPV1a E7 fragment binders on microarrays, primary screen, biochemical, small-molecule microarray, residues 44-93, 635 nm fluorescence (AID 1108); conditions: small-molecule microarray binding, fluorescence 635 nm; higher = more signal;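 further: E7 fragment applied at 1 µg/mL in TBST for 1 h at 4 C; score combines spot fluorescence with its signal to noise ratio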
[2] = modulators of HCV replicon luciferase signal, primary screen, HCV replication inhibitor project, Huh7 cells, luciferase reporter (AID 1109); conditions: 48 h, higher = more signal;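 further: huh7 hepatoma cells harbouring a luciferase neomycin HCV replicon reporter; luciferase luminescence as measure of HCV replicon replication; test concentration not given here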
[3] = molecular target: Left-right determination factor 2 (Homo sapiens) (UniProt O00292); assay: LEFTY2 binders on small-molecule microarrays, primary screen, biochemical, small-molecule microarray, 635 nm fluorescence scan (AID 1110); conditions: LEFTY2 binding, higher = more signal
Sequence of Left-right determination factor 2 (Homo sapiens) (O00292 whole entry, looked up): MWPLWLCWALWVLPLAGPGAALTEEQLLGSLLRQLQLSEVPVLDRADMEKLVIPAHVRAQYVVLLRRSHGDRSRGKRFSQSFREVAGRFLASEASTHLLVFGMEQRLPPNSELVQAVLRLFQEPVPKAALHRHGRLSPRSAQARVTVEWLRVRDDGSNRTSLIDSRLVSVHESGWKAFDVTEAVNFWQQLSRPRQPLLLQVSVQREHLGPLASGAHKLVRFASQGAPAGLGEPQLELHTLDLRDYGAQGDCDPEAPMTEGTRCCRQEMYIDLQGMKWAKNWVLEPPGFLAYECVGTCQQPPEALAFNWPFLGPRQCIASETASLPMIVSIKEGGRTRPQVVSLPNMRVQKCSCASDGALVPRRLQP

[4] = molecular target: Calmodulin-1 (Homo sapiens) (UniProt P0DP23); assay: CALM1 binders on microarrays, EGTA buffer, profiling panel, biochemical, small-molecule microarray, Cy5-labelled CALM1 (AID 1111); conditions: Cy5-CALM1 binding fluorescence, higher = more signal;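 further: labelled calmodulin applied in Tris saline Tween buffer holding calcium plus EGTA and DTT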
[5] = molecular target: Calmodulin-1 (Homo sapiens) (UniProt P0DP23); assay: calcium-bound CALM1 binders on microarrays, profiling panel, artefact control for SMM control-protein annotation, biochemical, small-molecule microarray, Cy5-labelled CALM1, plus calcium (AID 1112); conditions: Cy5-CALM1 binding fluorescence, higher = more signal;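 further: score merges spot fluorescence with signal to noise from triplicate slides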
[6] = small-molecule microarray binders of probe aWnt5a, primary screen, biochemical, biotinylated probe, 635/667 nm fluorescence (AID 1113); conditions: higher = more signal;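 further: score merges 667 nm fluorescence intensity with signal-to-noise per printed feature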
[7] = small-molecule microarray binders of probe aShh, primary screen, biochemical, biotinylated probe, 635/667 nm fluorescence (AID 1114); conditions: higher = more signal;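 further: probe is biotin-labelled aShh protein from a stem cell growth factor screen; measures binding of labelled protein to compounds printed on the slide; score merges feature fluorescence at 667 nm with signal-to-noise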
[8] = small-molecule microarray binders of probe aNog, primary screen, biochemical, biotinylated probe, 635/667 nm fluorescence (AID 1115); conditions: higher = more signal;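 further: probe is biotinylated aNog protein used at 0.15 µg/mL for 1 h at 4 C; z-score combines 667 nm fluorescence of each spot with its signal to noise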
[9] = molecular target: Torsin-1A-interacting protein 1 (Homo sapiens) (UniProt Q5JTV8); assay: LAP1 binders from COS7 cell lysate, primary screen, small-molecule microarray, 635/667 nm fluorescence (AID 1116); conditions: COS7-hLAP1 lysate binding, 635 nm fluorescence, higher = more signal
Sequence of Torsin-1A-interacting protein 1 (Homo sapiens) (Q5JTV8 whole entry, looked up): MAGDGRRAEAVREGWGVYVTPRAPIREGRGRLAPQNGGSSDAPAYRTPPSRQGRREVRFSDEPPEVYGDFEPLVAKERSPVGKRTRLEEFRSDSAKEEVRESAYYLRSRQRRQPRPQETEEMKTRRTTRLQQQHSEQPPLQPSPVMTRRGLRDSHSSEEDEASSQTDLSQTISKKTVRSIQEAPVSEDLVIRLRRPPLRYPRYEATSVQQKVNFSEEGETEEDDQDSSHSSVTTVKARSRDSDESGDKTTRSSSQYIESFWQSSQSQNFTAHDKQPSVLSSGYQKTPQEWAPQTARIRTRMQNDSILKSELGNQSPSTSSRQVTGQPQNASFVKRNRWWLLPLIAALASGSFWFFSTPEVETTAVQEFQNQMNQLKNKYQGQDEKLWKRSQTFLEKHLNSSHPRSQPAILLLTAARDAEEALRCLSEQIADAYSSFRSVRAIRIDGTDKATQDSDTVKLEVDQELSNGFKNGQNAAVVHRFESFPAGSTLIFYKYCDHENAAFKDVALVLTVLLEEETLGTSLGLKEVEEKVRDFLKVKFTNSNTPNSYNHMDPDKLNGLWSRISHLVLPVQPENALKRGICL

[10] = molecular target: Alpha-bungarotoxin (Bungarus multicinctus) (UniProt P60615); assay: alpha-bungarotoxin binders on microarray, profiling panel, artefact control for SMM control protein annotation, biochemical, small-molecule microarray, Alexa647 label, 635/667 nm fluorescence (AID 1117); conditions: alpha-BTX-A647 binding fluorescence, higher = more signal
Sequence of Alpha-bungarotoxin (Bungarus multicinctus) (P60615 whole entry, looked up): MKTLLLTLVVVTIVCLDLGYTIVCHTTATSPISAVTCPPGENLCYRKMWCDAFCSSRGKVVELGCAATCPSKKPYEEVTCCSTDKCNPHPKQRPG

Albumin (Bos taurus) = Albumin (Bos taurus) (UniProt P02769); assay: bovine serum albumin binders on microarray, profiling panel, artefact control for SMM control protein annotation, biochemical, small-molecule microarray, Alexa647 label, 635/667 nm fluorescence (AID 1118); conditions: BSA-A647 binding, fluorescence 635 nm, higher = more signal;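 further: score merges 667 nm emission intensity and signal-to-noise per printed compound spot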
Sequence of Albumin (Bos taurus) (P02769 whole entry, looked up): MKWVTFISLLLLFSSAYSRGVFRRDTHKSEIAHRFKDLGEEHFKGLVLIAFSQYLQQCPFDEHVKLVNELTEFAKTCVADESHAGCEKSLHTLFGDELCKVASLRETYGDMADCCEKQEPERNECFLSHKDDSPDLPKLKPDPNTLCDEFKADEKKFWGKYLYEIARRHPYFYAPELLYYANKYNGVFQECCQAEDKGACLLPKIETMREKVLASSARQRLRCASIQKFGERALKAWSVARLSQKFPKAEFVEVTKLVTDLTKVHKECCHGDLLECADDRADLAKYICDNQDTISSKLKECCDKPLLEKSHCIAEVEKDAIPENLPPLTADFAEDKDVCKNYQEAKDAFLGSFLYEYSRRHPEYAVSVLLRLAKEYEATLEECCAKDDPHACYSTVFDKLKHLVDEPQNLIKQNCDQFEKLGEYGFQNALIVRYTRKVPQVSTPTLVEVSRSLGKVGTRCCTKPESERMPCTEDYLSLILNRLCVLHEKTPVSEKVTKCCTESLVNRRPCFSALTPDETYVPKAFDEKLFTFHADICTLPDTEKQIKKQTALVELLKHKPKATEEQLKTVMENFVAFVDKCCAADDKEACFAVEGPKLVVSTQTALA

[11] = small-molecule microarray binders of probe aXIP, primary screen, biochemical, NeuroSMM set, 635/667 nm fluorescence (AID 1119); conditions: higher = more signal, called active from +8 up or from −8 down;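 further: probe is the protein aXip251-270 applied at 1 µg/mL to compound-printed slides; binding of probe to printed compounds measured as 667 nm fluorescence plus signal to noise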
[12] = small-molecule binders of probe aNOTCH3, primary screen, biochemical, small-molecule microarray, 635/667 nm fluorescence (AID 1120); conditions: higher = more signal;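 further: probe is a biotin-tagged antibody raised against NOTCH3 rather than NOTCH3 protein; score merges spot fluorescence near 667 nm with spot signal to noise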
[13] = small-molecule binders of probe aNOTCH2, primary screen, biochemical, small-molecule microarray, 635/667 nm fluorescence (AID 1121); conditions: higher = more signal;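 further: score merges feature fluorescence read at 667 nm with its signal to noise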
[14] = molecular target: Carbonic anhydrase 2 (Homo sapiens) (UniProt P00918); assay: CAII small-molecule binders, profiling panel, biochemical, small-molecule microarray, Alexa647-labelled CAII (AID 1122); conditions: CAII-A647 binding fluorescence, higher = more signal
[15] = COS7 lysate on small-molecule microarray, probe aHis, 635 nm (AID 1123); conditions: COS7 cell lysate, fluorescence, higher = more signal;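 further: z-score combines 667nm fluorescence intensity with signal-to-noise per printed compound spot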
[16] = compound binding in COS7 lysate, probe aLAP1, primary screen, cell lysate, small-molecule microarray (AID 1124); conditions: probe aLAP1, fluorescence, higher = more signal;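 further: lysate comes from COS7 cells expressing LAP1 and is applied at 0.3 µg/mL; score merges spot fluorescence near 667 nm with signal-to-noise over triplicate slides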
Sam68 (KHDRBS1) = assay: Sam68 small-molecule binders, primary screen, biochemical, small-molecule microarray, 635 nm fluorescence (AID 1125); conditions: small-molecule microarray binding, higher = more signal;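 further: score merges 667 nm channel intensity with signal to noise over triplicate slides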
[17] = test system: Chordin-like protein 2 (CHRDL2); assay: CHRDL2 small-molecule binders, primary screen, biochemical, small-molecule microarray, 635 nm fluorescence (AID 1126); conditions: small-molecule microarray binding, fluorescence 635 nm; higher = more signal;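 further: printed compound slides probed with Chrdl2 protein at 4 µg/mL for 1 h at 4 C; score merges 667 nm emission intensity with signal to noise over three replicate slides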
[18] = molecular target: Concanavalin-A (Canavalia ensiformis) (UniProt P02866); assay: ConA small-molecule binders, primary screen, artefact control for SMM control protein annotation, biochemical, small-molecule microarray, Alexa647 label, 635 nm (AID 1127); conditions: ConA-A647 binding fluorescence, higher = more signal;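 further: z combines 667 nm emission intensity with signal-to-noise across three replicate slides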
Sequence of Concanavalin-A (Canavalia ensiformis) (P02866 whole entry, looked up): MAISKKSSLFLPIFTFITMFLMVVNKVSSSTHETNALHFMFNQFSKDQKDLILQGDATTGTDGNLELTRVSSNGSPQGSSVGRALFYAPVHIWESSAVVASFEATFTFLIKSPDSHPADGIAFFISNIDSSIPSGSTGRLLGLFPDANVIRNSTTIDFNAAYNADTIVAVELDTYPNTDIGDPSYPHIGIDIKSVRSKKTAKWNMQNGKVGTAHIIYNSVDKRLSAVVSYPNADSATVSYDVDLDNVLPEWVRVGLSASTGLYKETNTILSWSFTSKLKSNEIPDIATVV

| SMILES | composite z-score [1] | z-score [2] | composite z-score [3] | composite z-score [4] | composite z-score [5] | composite z-score [6] | composite z-score [7] | composite z-score [8] | composite z-score [9] | composite z-score [10] | composite z-score (Albumin (Bos taurus)) | composite Z-score [11] | composite z-score [12] | composite z-score [13] | composite z-score [14] | composite z-score [15] | composite z-score [16] | composite z-score (Sam68 (KHDRBS1)) | composite z-score [17] | composite z-score [18] |
| --- | --- | --- | --- | --- | --- | --- | --- | --- | --- | --- | --- | --- | --- | --- | --- | --- | --- | --- | --- | --- |
| COc1ccc(CC[C@H](O)c2cccc(OCC(=O)OC(C)(C)C)c2)cc1 | 1.38 | -1.12 | 0.461 | 0.829 | -0.271 | 0.0181 | 0.167 | -0.216 | 1.27 | 0.737 | 0.625 | 0.0178 (inactive) | -0.0014 | -0.0876 | 0.29 | 1.34 | 0.341 | 1.33 | 0.723 | 1.2 |
| CC(C)[C@@H](C(=O)O)n1cc(-c2ccccc2)nn1 | 0.972 | 0.281 | 0.396 | 0.913 | 0.957 | 0.0145 | 0.227 | -0.0238 | 0.941 | 1.03 | 0.739 | 0.0388 (inactive) | -0.0225 | -0.0454 | 0.39 | 0.575 | 0.547 | 1.06 | -0.145 | 1.12 |
| COc1ccc([Si](C)(C)[C@H]2[C@H](CC(=O)N3Cc4ccccc4C[C@H]3CO)O[C@@]3(C(=O)N(Cc4cccc(N5C(=O)c6cccc7cccc5c67)c4)c4ccccc43)[C@@H]2C)cc1 | 1.19 | -4.08 | 0.633 | -0.144 | -0.836 | -0.0316 | -0.0778 | 1.11 | 0.302 | 2.33 | -0.0311 | 0.285 (inactive) | -0.332 | -0.114 | 0.295 | 1.32 | 0.271 | 1.15 | 1.33 | 0.872 |
| CCN(CC)c1ccc(N2CC=CC34O[C@@H]5C=CCOC(=O)[C@@H]5[C@H]3C(=O)N(CCO)[C@@H]4C2=O)cc1 (stereo not given in full) | -0.73 | 0.466 | -2.26 | -0.97 | 0.266 | -0.25 | 0.0756 | -0.338 | 0.422 | -1.29 | -0.869 | 2.39 (inactive) | 0.0035 | -0.24 | 0.913 | -0.368 | -0.714 | -0.683 | -1.83 | -1.14 |
| CC(C)C[C@H]1NC(=O)[C@@H](C)NC(=O)[C@@]23C(=O)N[C@@H](Cc4ccccc4)C2[C@H](C)[C@@]2(C)O[C@H]2C3/C=C/C/C=C\CNC1=O (stereo not given in full) | 1.29 | -1.61 | 0.137 | -0.596 | -1.09 | -0.175 | -0.223 | -0.205 | -0.0872 | -0.133 | 0.239 | -0.162 (inactive) | -0.189 | -0.202 | 0.686 | 0.394 | -0.0995 | 0.997 | 0.831 | 0.124 |
| C=CC[C@]1(C(=O)NCc2ccccc2)COC(c2ccc(OCCCO)cc2)=N1 | -0.298 | -1.65 | -1 | 0.388 | -0.733 | 0.0293 | 0.0982 | 0.54 | 3.03 | 3.83 | 0.981 | 3.11 (inactive) | 0.0789 | 0.114 | 0.84 | 2.75 | 1.46 | -0.297 | -0.623 | -0.507 |
| C=CCC(OC(C)=O)[C@@H]1[C@@H](N(Cc2ccc(-c3ccccc3)cc2)C(=O)c2ccc(C)cc2)c2cc(OCCCO)ccc2N1C(=O)c1ccc2ccccc2c1 (stereo not given in full) | -0.129 | -0.33 | -0.103 | 0.0626 | 0.235 | -0.0222 | -0.17 | -0.448 | 0.202 | 0.408 | 0.608 | -0.46 (inactive) | 0.0282 | -0.127 | -0.104 | 0.756 | -0.031 | -0.15 | 0.0542 | -0.328 |
| CCOC(=O)C[C@H]1[C@H](OC(=O)c2ccc(-c3ccccc3)cc2)[C@@H](NC(=O)c2ccc3ccccc3c2)c2cc(OCCCO)ccc2N1C(=O)c1ccccc1 | 0.965 | -1.09 | 0.564 | 0.128 | 0.116 | 0.163 | 0.0637 | 0.0395 | 0.341 | 0.509 | 0.571 | 1.03 (inactive) | 0.0351 | -0.132 | 0.119 | 0.916 | 0.14 | 1.16 | -0.126 | 0.353 |
| COC(=O)[C@@]1(Cc2ccccc2)[C@H]2c3cc(C(=O)N4CCCC4)n(Cc4ccc(C(F)(F)F)nc4)c3C[C@H]2CN1C(=O)c1ccccc1 | 1.46 | -2.59 | -0.208 | 1.96 | 0.836 | 0.288 | 1.36 | 1.48 | 0.658 | 1.56 | 0.958 | -0.296 (inactive) | 0.843 | 0.292 | 0.478 | 3.1 | 0.232 | 1.31 | -0.873 | 1.16 |
| [N-]=[N+]=NCc1ccccc1C[C@]1(C(=O)N2CCOCC2)N=C(c2ccc(OCCCO)cc2)O[C@H]1c1ccccc1CN=[N+]=[N-] | 0.344 | -2.48 | -0.0716 | 2.49 | 1.28 | 0.653 | 0.564 | 0.967 | 2.79 | 2.74 | 0.954 | -0.161 (inactive) | 0.598 | 0.502 | 0.802 | 3.34 | 0.853 | 1.3 | -0.655 | 1.14 |
| CCCCC(O)C1C=CC2C(=O)NC(=O)C2N1Nc1ccccn1 (stereo not given) | -0.382 | -1.11 | 0.132 | -0.0937 | -0.466 | -0.1 | 0.25 | 0.289 | 0.233 | 0.275 | 0.082 | 0.0557 (inactive) | -0.155 | 0.0377 | 0.885 | -0.234 | 0.386 | -1.01 | -0.0858 | 0.344 |
